# Laboratory results: PubChem BioAssay (NCATS)
# Results filed as inconclusive are left out. Entries that show only a call come without a potency. Values without a mark were called inactive. The source made the active and inactive calls. Calls follow the shape of the dose curve; as a rule, active = well fitted curve in the direction sought with a large enough effect; inconclusive = small, poorly fitted or top-dose-only effect, or another doubt; inactive = no such curve, though single readings can be large; an effect the other way counts as inactive or inconclusive.
# Assays:
# [1] = target: Cellular tumor antigen p53 (Homo sapiens) (UniProt P04637); assay: Primary qHTS for small molecule compounds that upregulate eGFP-tagged delta133p53alpha (in N-terminal) cells. (AID 2060322); settings: NCI-H358 eGFP-delta133p53alpha fluorescence, 24 h; activation: hits give high values; also: nearly all actives have a fitted effect of over 75% in size; also: potency is read from the fitted curve at half-maximal effect;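 as to activation: cells pre-induced with doxycycline then dosed without doxycycline; series mostly up to about 56 µM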
# Chain of Cellular tumor antigen p53 (Homo sapiens) (P04637 whole entry, looked up): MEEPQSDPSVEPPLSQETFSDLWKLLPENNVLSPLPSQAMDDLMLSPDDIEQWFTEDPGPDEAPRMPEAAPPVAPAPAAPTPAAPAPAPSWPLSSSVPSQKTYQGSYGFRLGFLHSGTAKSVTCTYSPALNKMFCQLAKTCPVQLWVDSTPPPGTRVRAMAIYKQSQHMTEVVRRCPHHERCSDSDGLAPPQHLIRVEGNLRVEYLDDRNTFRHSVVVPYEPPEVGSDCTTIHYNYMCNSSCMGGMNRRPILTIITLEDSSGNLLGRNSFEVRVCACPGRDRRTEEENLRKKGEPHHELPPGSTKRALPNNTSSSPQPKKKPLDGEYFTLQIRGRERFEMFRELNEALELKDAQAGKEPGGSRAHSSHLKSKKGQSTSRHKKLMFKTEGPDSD
# Method in brief: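 NCI-H358 cells pre-induced 24 h with 10 ng/ml doxycycline for eGFP-delta133p53alpha, plated dox-free and exposed 24 h at 37C to titrated compounds. Fixed, Hoechst-stained; gated GFP peak intensity by laser scanning cytometry, normalized to DMSO (0%) and 57.5 uM 5-azacytidine (100%).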
# [2] = target: Aldehyde dehydrogenase, mitochondrial (Homo sapiens) (UniProt P05091); assay: qHTS for Inhibitors of the Aldehyde Dehydrogenase Family (ALDH2) Primary screen (AID 2061308); also: nearly all actives have a fitted effect of over 55% in size
# [3] = target: Retinaldehyde dehydrogenase 3 (Homo sapiens) (UniProt P47895); assay: qHTS for Inhibitors of the Aldehyde Dehydrogenase Family (ALDH1A3) Primary screen (AID 2061315)
Compound,activation [1],Potency [2],Potency [3],"activity change, negative = inhibition [2]","activity change, negative = inhibition [3]",Potency [1]
CC(=O)N[C@H]1CCN(c2ccc(C3=NOC(CN[S+](=O)([O-])C(C)C)C3)cc2F)C1 (stereo not given in full),11.7%,inactive,inactive,,,
CC1(C)O[C@H]2CC(=O)OC[C@@]23C1=C(O)C(=O)[C@]1(C)C3CC[C@@]2(C)[C@H](c3ccoc3)OC(=O)[C@H]3O[C@]321 (stereo not given in full),-13%,inactive,inactive,,,
O=C(N/N=C/c1ccc(O)c(O)c1)c1cc2ccccc2cc1O,4.33%,inactive,inactive,,,
C=C[C@H]1[C@H](O[C@@H]2O[C@H](CO)[C@@H](O)[C@H](O)[C@H]2O)OC=C(C(=O)OC)[C@H]1C[C@@H]1N[C@H](C(=O)O)Cc2c1[nH]c1ccccc21,-4.58%,inactive,inactive,,,
CC(C)S(=O)(=O)NC[C@H](C)c1ccc(NC(=O)c2cc(F)cc(F)c2)cc1,-15%,inactive,inactive,,,
C[C@]1(OC(=O)/C=C\c2ccc(O)cc2)C[C@@H](O)[C@]2(O)C=CO[C@@H](O[C@@H]3O[C@H](CO)[C@@H](O)[C@H](O)[C@H]3O)C12 (stereo not given in full),23.7%,inactive,inactive,,,
CC(=O)O[C@@H]1[C@H](O[C@@H]2OC[C@](O)(CO)[C@H]2O)[C@@H](O[C@@H]2O[C@@H](C)[C@H](O)[C@@H](O[C@@H]3O[C@H](CO)[C@@H](O)[C@H](O)[C@H]3O)[C@H]2O)[C@H](OC(=O)[C@]23CCC(C)(C)C[C@H]2C2=CCC4[C@@]5(C)C[C@H](O)[C@H](O[C@@H]6O[C@H](C(=O)O)[C@@H](O)[C@H](O)[C@H]6O)[C@@](C)(C(=O)O)C5CC[C@@]4(C)[C@]2(C)CC3)O[C@@H]1C (stereo not given in full),-16.8%,,,3.67% [at 11.2 µM],-13.4% [at 11.2 µM],
CC1=CC(=O)[C@]2(O[C@@H]3O[C@@H](C)[C@H](O)[C@@H](O)[C@H]3O)C=CO[C@@H](O[C@@H]3O[C@H](CO)[C@@H](O)[C@H](O)[C@H]3O)[C@H]12,-18.3%,inactive,inactive,,,
COC(=O)C1=CO[C@@H](O[C@@H]2O[C@H](CO)[C@@H](O)[C@H](O)[C@H]2O)[C@@H]2[C@@](C)(O)[C@@H](O)C[C@]12O,-2.29%,inactive,inactive,,,
C[C@]1(OC(=O)/C=C/c2ccccc2)C[C@@H](O)[C@]2(O)C=CO[C@@H](O[C@@H]3O[C@H](CO)[C@@H](O)[C@H](O)[C@H]3O)[C@@H]21,-8.93%,inactive,inactive,,,
COc1cc2c(c(OC)c1CC=C(C)C)C[C@H](c1ccc(O)cc1O)CO2,12.5%,inactive,inactive,,,
CC1(C(=O)O)CCCC2(C)C3CCC4CC3(CCC12)CC4C(=O)O (stereo not given),-3.05%,inactive,inactive,,,
C=C(C)[C@@H]1CC[C@]2(C)CC[C@]3(C)[C@H](CC[C@@H]4[C@@]5(C)CC[C@@H](O)C(C)(C)[C@@H]5CC[C@]43C)[C@@H]12,17.6%,inactive,inactive,,,
CN=C(N)NCCCCC/C=C(/C)CC(C)C1OC(=O)C(C)C(O)/C=C/C(C)C(O)CC(O)C(C)C(O)CCC(C)C(O)CC2(O)OC(CC(OC(=O)CC(=O)O)CC(O)CC(O)C(C)C(O)/C(C)=C/CCC1C)CC(O)C2O (stereo not given),-19.1%,inactive,inactive,,,
CC(C)(C)NC(=O)[C@@H](c1cccnc1)N(C(=O)c1ccco1)c1ccc(C(C)(C)C)cc1,5%,inactive,inactive,,,
CCCCNc1ncc(C(=O)NCc2ccc(-n3ccnc3)cc2)c(NC2CCC(O)CC2)n1 (stereo not given),,inactive,inactive,,,21.3 µM (active)
CC(=O)C=C=C1C(C)(C)CC(O[C@@H]2O[C@H](CO)[C@@H](O)[C@H](O)[C@H]2O)CC1(C)O (stereo not given in full),-1.79%,inactive,inactive,,,
C=C1C(=O)O[C@@H]2/C=C(\CO)CC/C=C(/C=O)C[C@H](O)[C@@H]12,,inactive,inactive,,,26.9 µM (active)
CC1CCC2(C(=O)OC3OC(CO)C(O)C(O)C3O)CCC3(C(=O)O)C(=CCC4C5(C)CCC(OC6OC(C)C(O)C(O)C6O)C(C)(C)C5CCC43C)C2C1C (stereo not given),-10.7%,inactive,inactive,,,
Cc1cccc(N2CCN(C(=O)c3cc(S(=O)(=O)N(C)C)ccc3N3CCCC3)CC2)c1C,-4.33%,inactive,inactive,,,
